NSD2 inh: NSD2 (human) methyltransferase inhibition | AID 743445 | NSD2 peptide methylation, AlphaScreen, 120 min | actives 0.54% (n = 310,000) | inhibition, % at 12.5 µM | O96028; in the data active means inhibition above about 50%
miR122 inh: blocks miR-122 activity in Huh7 sensor cells | Huh7 miR-122 Renilla luciferase sensor, 48 h; neutral wells = 0, positive control = 100 | activation (reporter increase), % at 12.5 µM | actives 0.3% (n = 340,000) | AID 602342;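 active means mean replicate activation score at least 90 and every replicate individually at or above 90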;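 further: higher luciferase means less miR-122 activity so hits act as miR-122 inhibitors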
Statin myotox sup: suppression of simvastatin myotoxicity; C2C12 myotubes + simvastatin, ATP luminescence, 48 h; scaled: DMSO 0, geranylgeraniol control 100; actives 0.78% (n = 330,000); rescue of ATP level, % at 7.49 µM; AID 602340;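 active means mean ATP rescue above about 67%, or every replicate alone reaching that limit, limit read from the data, passing the limit was not always enough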;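 further: myotubes were challenged with 10 µM simvastatin during compound exposure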
PglD inh: blocks C. jejuni PglD acetyltransferase activity; purified PglD enzyme, DTNB colorimetric CoA detection; inhibition, % at 12.5 µM; actives 0.098% (n = 360,000); AID 602405; in the data active means inhibition above about 16%, passing the limit was not always enough
An asterisk follows results filed as active; . = no result shown; ! = a repeat was not active; [ ] = dose if it differs, or a comment. Hits are enriched below; roughly 1.2% of the tested compounds scored in any of these assays.

SMILES | NSD2 inh | miR122 inh | Statin myotox sup | PglD inh
CCOC(=O)c1ccc(NC(=O)N2CCc3ccccc32)cc1 | 24 | 2 | 72* | 3
COc1ccc(CN(C)C[C@@H]2OCCCC[C@H](C)Oc3ccc(NC(=O)Nc4ccccc4)cc3C(=O)N([C@H](C)CO)C[C@@H]2C)cc1 | . | 0[16.7 µM] | . | -1
Cc1c(Cl)ccc(S(=O)(=O)NCCCn2ccnc2)c1Cl | 1 | 22 | 9 | -2
COc1ccc(CN(C)C[C@H]2Oc3ccc(NS(=O)(=O)c4ccc(F)cc4)cc3CC(=O)N([C@H](C)CO)C[C@H]2C)cc1 | . | -3[16.7 µM] | 69* | -1
COc1ccc(N(CC(=O)Nc2cc(C)on2)S(=O)(=O)c2cc(C)ccc2C)cc1 | -1 | 232* | 26 | -2
C[C@H](CO)N1C[C@H](C)[C@@H](CN(C)Cc2ccc(Cl)c(Cl)c2)OCc2cn(nn2)CCCC1=O | . | -4[16.7 µM] | -7 | .
C[C@H]1CN([C@@H](C)CO)C(=O)c2cccc(NC(=O)Nc3cccc4ccccc34)c2O[C@@H]1CN(C)S(=O)(=O)c1ccc(F)cc1 | . | -9[16.7 µM] | 28 | .
O=C1N(Cc2ccc(F)cc2Cl)c2ccccc2C12OCCCO2 | -2 | 3 | 9 | -9
CC(C)c1cn(CC[C@H]2CC[C@H](NS(=O)(=O)Cc3ccccc3)[C@H](CO)O2)nn1 | . | -3[16.7 µM] | 21 | -1
COc1ccc(S(=O)(=O)Nc2ccc3c(c2)C(=O)N([C@@H](C)CO)C[C@@H](C)[C@@H](CN(C)S(=O)(=O)c2cccs2)OCCCC[C@H](C)O3)cc1 | . | 5[16.7 µM] | 91* | -2
CCOc1ccc(-c2c(C#N)c(N)nc3c2c(=O)n(C)c(=O)n3C)cc1OC | -4 | 1 | 84* | -2
CN1CCN(C(=O)CSc2nc(-c3ccco3)cc(C(F)(F)F)n2)CC1 | 3 | -6 | -1 | 0
Cc1cc2c(c(=O)n1Cc1cccnc1)C(c1ccc(F)cc1)C(C#N)=C(N)O2 (configuration not stated) | -4 | -5 | 110* | .
Cc1noc(C)c1NC(=O)Nc1ccc2c(c1)C(=O)N([C@H](C)CO)C[C@H](C)[C@@H](CN(C)S(=O)(=O)c1c(C)noc1C)OCCCC[C@@H](C)O2 | . | 8[16.7 µM] | 20 | -2
COc1ccc(CNC(=O)/C=C/c2cc3c(cc2Br)OCO3)cc1 | -2 | -2 | 86* | -9
C[C@@H]1CCCCO[C@@H](CN(C)Cc2ccc(Cl)c(Cl)c2)[C@H](C)CN([C@@H](C)CO)C(=O)c2cc(NC(=O)Cc3ccccc3)ccc2O1 | . | -17[16.7 µM] | 106* | -1
O=C(CN1CCOCC1)N[C@@H]1CC[C@@H](CCNC(=O)C2CCC2)O[C@@H]1CO | . | 43[16.7 µM] | -1 | 9
COc1ccc(C(C(=O)NC2CCCCC2)N(Cc2cccs2)C(=O)Cc2c[nH]c3ccccc23)cc1 (configuration not stated) | -2 | 65 | 29 | -4
CCOC(=O)c1cnc2c(-c3ccc(Cl)cc3)c(C)nn2c1N | -1 | 3 | 87* | 4
O=C(NC(=S)Nc1cccc2ncccc12)c1ccco1 | -2 | . | . | -4
CC(C)c1ccc(NC(=O)[C@H]2CSCN2C(=O)[C@@H]2CCC(=O)N2)cc1 | 0 | -8 | 109* | 1
COc1cccc(C2(c3cccc(OC)c3)CC2C(=O)Nc2ccc(F)cc2)c1 (configuration not stated) | -2 | 108* | . | 2
C[C@@H]1CCCCO[C@@H](CN(C)S(=O)(=O)c2cn(C)cn2)[C@@H](C)CN([C@H](C)CO)C(=O)c2cc(NS(=O)(=O)c3ccccc3)ccc2O1 | . | -1[16.7 µM] | . | -2
C[C@@H]1CCCCO[C@@H](CN(C)C(=O)Nc2ccccc2)[C@@H](C)CN([C@H](C)CO)C(=O)c2cc(NC(=O)c3ccccc3)ccc2O1 | . | -5[16.7 µM] | . | 3
CCCN1CN(Cc2ccco2)c2nc3ccccc3n2C1 | 10 | -3 | 89* | -1
SMILES | NSD2 inh | miR122 inh | Statin myotox sup | PglD inh
CCOC(=O)N(C)c1ccc(C(O)(C(F)(F)F)C(F)(F)F)cc1 | -2 | 0 | 71* | -1
CO[C@@H]1CN(C)C(=O)c2cc(NC(=O)c3ccc4c(c3)OCO4)ccc2OC[C@H](C)NC[C@H]1C | . | . | 1 | 0
CCOC(=O)C(C)On1c(-c2ccccc2)nc2ccc([N+](=O)[O-])cc21 (configuration not stated) | 5 | 1 | . | .
COc1ccccc1NS(=O)(=O)c1ccc(-c2cnc(C3CC3)o2)cc1 | -6 | 31 | -49 | 9
CCN1C(=NCc2ccco2)N[C@@H](c2cccc(C(F)(F)F)c2)C(C(=O)OC)=C1C | . | -7 | 88* | 1
CC(C)NC(=O)Nc1cccc2c1O[C@H](CN(C)Cc1ccc(-c3ccccc3)cc1)[C@@H](C)CN([C@@H](C)CO)C2=O | . | 0[16.7 µM] | 66* | 3
C[C@H]1CN([C@@H](C)CO)C(=O)c2cc(NC(=O)Cc3ccccc3)ccc2O[C@@H]1CN(C)S(=O)(=O)c1cccs1 | . | 0[16.7 µM] | 98* | 4
COc1ccc(CN2C[C@H](O)COC[C@@H]3O[C@H](CC(=O)N4CCc5ccccc5C4)CC[C@H]32)cc1 | . | -2[16.7 µM] | 30 | -1
O=S(=O)(NCC1CC1)c1cc(Cl)cc(Cl)c1 | -2 | . | 7 | -13
C[C@H](CO)N1C[C@H](C)[C@@H](CN(C)Cc2ccccc2)Oc2c(NC(=O)C3CC3)cccc2C1=O | . | 91*! | 7 | 0

Source: PubChem (Broad Institute)
